High-throughput results as filed in PubChem BioAssay.
FUS yeast rescue: rescues growth of FUS-expressing yeast | S. cerevisiae FUS-expressing, growth rescue, OD600, 24 h | Potency, µM (top dose mostly 76.6 µM), hits mostly activators | hit rate 0.24% among 390,000;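 also: plate controls were DMSO vehicle for no effect and reference control for full effect; nearly all actives have a fitted effect of over 55% in size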
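Steps: raffinose overnight preculture; dilution to OD 0.005 in 2% galactose minimal medium; compound addition (concentration series); 24hr at 30C, 99% humidity; absorbance read at 600 nm.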
aSyn rescue: inhibitors of alpha-synuclein toxicity in yeast | Yeast expressing alpha-synuclein, growth rescue, BacTiter-Glo, 24 h | Potency, µM (series often up to 46.1 µM), without a hit: at the highest dose growth rescue (activation), actives largely listed as activators | hit rate 0.14% among 370,000 | AID 652106; also: % of control where 0% means no effect; nearly all actives have a fitted effect of over 65% in size
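Galactose-induced alpha-syn yeast (OD600=0.02, raffinose-pregrown) + pinned cpd, 24 hr, 30 deg C; growth by BacTiter-Glo luminescence. Growth restoration scores as activation.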
TDP43 rescue: inhibitors of TDP-43 toxicity in yeast; hit rate 1.8% among 410,000; Potency, µM (series often up to 46.1 µM), inactives show at the top dose growth rescue (activation), hits mostly activators; TDP-43 expressing yeast growth rescue, BacTiter-Glo, 24 h; also: % of control where 0% means no effect; nearly all actives have a fitted effect of over 50% in size
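Yeast expressing TDP-43 (pregrown in raffinose, seeded at OD600=0.02 in galactose medium) exposed to compounds 24 hr at 30 deg C. Growth read by BacTiter-Glo luminescence; rescue of toxicity appears as increased signal.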
Mito fusion act: blocks mitochondrial division or promotes mitochondrial fusion; S. cerevisiae fusion-defective mutant growth rescue, CellTiterGlo 48 h; Potency, µM (highest dose often 46.1 µM), inactives show top-dose growth rescue (activation), hits mostly activators; hit rate 0.23% among 320,000; also: % of control where 0% means no effect; nearly all actives have a fitted effect of over 45% in size
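Compounds are tested for their ability to restore growth of mitochondrial fusion-defective yeast strains at non-permissive 37C in YPEG medium over 48 hours. Viability is quantified by luciferase luminescence.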
ERG-DNA inh: ERG Ets/DNA interaction inhibition. P11308. fluorescence polarization, His-ERG Ets domain / labelled DNA. Potency, µM (top dose mostly 76.9 µM), without a hit: top-dose FP activity, negative = inhibition, most hits filed as inhibitors. hit rate 0.028% among 370,000. AID 624246; active = well fitted inhibition curve with a large enough effect in the polarisation, with a control signal flat; inconclusive = small, poorly fitted or top-dose-only effect, or effect the other way, or a change in a side signal; inactive = no such curve, though single readings can be large or run the other way; the % refers to the polarisation;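 also: polarization taken with two DNA probes labelled with fluorescein and Texas red; % of control where 0% means no effect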
Target sequence (P11308 whole entry, looked up, the tested form may be a part): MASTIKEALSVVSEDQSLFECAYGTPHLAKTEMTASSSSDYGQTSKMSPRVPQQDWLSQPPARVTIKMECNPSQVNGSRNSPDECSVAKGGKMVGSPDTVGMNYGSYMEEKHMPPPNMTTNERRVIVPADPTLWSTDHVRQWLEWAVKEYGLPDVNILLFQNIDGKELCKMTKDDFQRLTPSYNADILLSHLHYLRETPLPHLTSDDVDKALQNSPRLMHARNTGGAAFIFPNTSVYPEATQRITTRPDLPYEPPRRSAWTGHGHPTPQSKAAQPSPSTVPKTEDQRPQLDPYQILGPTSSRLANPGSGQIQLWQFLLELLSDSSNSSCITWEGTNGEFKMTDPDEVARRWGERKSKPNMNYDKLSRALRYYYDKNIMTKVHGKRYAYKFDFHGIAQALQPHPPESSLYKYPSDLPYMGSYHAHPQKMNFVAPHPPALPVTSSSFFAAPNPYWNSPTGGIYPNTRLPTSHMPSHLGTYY
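His-tagged ERG Ets domain (1 uM in the protein solution; 300mM KCl, 50mM Tris-HCl, 1mM EDTA, 1mM DTT, pH 7.5) received compound, then a probe mix of 5 nM fluorescein-DNA and 100nM Texas-615-DNA. Fluorescence polarization was read for both dyes.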
Abeta yeast res: restores growth of yeast expressing A-beta42 peptide | yeast expressing A-beta42, growth rescue, OD600, 48 h; response scale: 0% DMSO, 100% iron-clioquinol control | Potency, µM (highest dose often 46.1 µM), most hits filed as activators | hit rate 0.063% among 410,000 | AID 1347071; also: nearly all actives have a fitted effect of over 55% in size
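Yeast A-beta toxicity model in growth medium with pinned compounds, 48 h at 30 C; growth read as absorbance at 600 nm. Normalized to FeCl3/clioquinol equimolar mix (positive) and DMSO (negative).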
An asterisk follows results filed as active; i = inactive; ? = inconclusive; . = no result shown. Shown are actives, neighbours in structure and some others; about 2.2% of the full set was active somewhere. Unless noted, calls follow the shape of the dose curve; as a rule, active = well fitted curve in the direction sought with a large enough effect; inconclusive = small, poorly fitted or top-dose-only effect, or another doubt; inactive = no such curve, though single readings can be large; an effect the other way counts as inactive or inconclusive. Potency is read from the fitted curve at half-maximal effect.

SMILES	FUS yeast rescue	aSyn rescue	TDP43 rescue	Mito fusion act	ERG-DNA inh	Abeta yeast res
COc1ccc(/C(N)=N/OC(=O)c2ccc3c(c2)OCO3)cc1	i	-7.0%	5.62µM*	6.3%	17.9%	i
C=CCn1c(SCC(=O)C(C)(C)C)nnc1-c1cccs1	i	1.5%	7.8%	1.3%	2.2%	i
CCn1c(=O)c2sccc2n2c(CCC(=O)Nc3ccc(C(C)C)cc3)nnc12	i	.	0.0%	.	-6.6%	i
ClCc1nc2ccccc2c2ccccc12	i	-0.8%	14.1µM*	-29.3%	15.5%	i
COc1cccc(CNC(=O)c2ccc(F)c(S(=O)(=O)N3CCCCC3)c2)c1	35.5µM*	0.0%	?	.	.	i
COc1ccc(C(=O)O/N=C(\C)c2cnccn2)cc1	i	7.8%	17.8µM*	6.9%	-5.0%	i
CCCOc1ccc(N2C(=O)CC(N3CCN(c4ccccc4OC)CC3)C2=O)cc1 (configuration not stated)	i	?	25.1µM*	-2.4%	11.3%	i
CCC(=O)N1CCN(c2cc(C)ccc2C)CC1	i	-1.6%	-3.7%	-1.2%	4.6%	i
Cc1ccn2c(Nc3ccc4c(c3)OCO4)c(-c3ccco3)nc2c1	i	.	0.1%	.	0.3%	i
COc1cccc(NC(=O)c2cnsn2)c1	i	.	12.6µM*	3.4%	3.6%	i
CCOc1ccc(OCC)c(NC(=O)c2cnc(SC)nc2-c2ccccc2)c1	i	.	-13.9%	.	-0.3%	i
Cc1nn(-c2ccccc2)c2c1N(CCCC(=O)NCc1ccc(Cl)cc1)C(=O)CS2	?	.	20µM*	.	4.5%	i
CC(=O)Nc1ccc(NC(=O)C2C3C=CC(C3)C2C(=O)O)cc1 (configuration not stated)	i	-0.5%	15.2%	-0.1%	2.1%	i
COc1cc(C(N)=O)cc(Br)c1OCc1ccccc1	.	1.7%	?	?	.	i
Fc1ccc(-c2n[nH]c(=S)n2N=Cc2cccc(OCc3ccccc3)c2)cc1	i	.	.	.	.	.
CCOc1ccc(NCc2cccn2-c2nnc(N3CCC(C(=O)NCCc4ccc(OC)c(OC)c4)CC3)s2)cc1	25.1µM*	.	-6.4%	.	0.3%	i
CCOc1ccc2c(c1)-c1c(ssc1=S)C(C)(C)N2	i	1.2%	22.4µM*	11.1%	.	i
O=Cc1c(Sc2ccccn2)nc2ccccn2c1=O	i	-0.4%	-13.6%	-0.3%	11.2%	i
O=C(c1cc(=O)c2ccccc2o1)N1CCN(c2ccccc2F)CC1	i	6.4%	14.1µM*	-0.1%	-2.4%	i
Cc1cccc(-c2nc3nc(C)cc(N4CCN(c5ccccc5)CC4)n3n2)c1	i	.	?	.	-4.4%	i
COC(=O)N1CCCc2cc(S(=O)(=O)NCc3ccccc3)ccc21	i	17.8µM*	13.0%	.	-5.0%	i
Cc1ccc(N2C(=O)c3ccc(N)cc3C2=O)cc1	i	1.8%	0.0%	0.1%	-6.1%	i
CCOc1ccc(-n2c(SCC(=O)c3ccccc3)nc3c([nH]c4ccccc43)c2=O)cc1	i	-5.0%	-12.0%	.	0.1%	i
CC12CCC(=O)C=C1CCC1C2CCC2(C)C(c3csc(N)n3)CCC12 (configuration not stated)	?	17.8µM*	14.1%	.	1.6%	i
CCN(CC)C(=O)c1ccc2c(c1)N(Cc1c(F)cccc1Cl)C(=O)c1ccccc1S2	?	.	22.4µM*	.	2.1%	i
